Results from PMC4336329 (PLoS ONE, 2015).
Screen size: about 310,000 compounds; about 14,000 (4.5%) showed an effect of 50% or more. The effect is printed as a negative number. For the sample, strong results were picked, then their nearest neighbours and some compounds at random.

biological target: human ether-à-go-go-related gene (hERG) potassium channel (human, UniProt Q12809); assay: primary screen, population patch clamp on CHO cells stably expressing hERG; higher = less effect of the substance
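Note: peak tail current of the secondary pulse compared with the same well before compound.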

human ether-à-go-go-related gene (hERG) potassium channel, sequence (Q12809 whole entry, looked up): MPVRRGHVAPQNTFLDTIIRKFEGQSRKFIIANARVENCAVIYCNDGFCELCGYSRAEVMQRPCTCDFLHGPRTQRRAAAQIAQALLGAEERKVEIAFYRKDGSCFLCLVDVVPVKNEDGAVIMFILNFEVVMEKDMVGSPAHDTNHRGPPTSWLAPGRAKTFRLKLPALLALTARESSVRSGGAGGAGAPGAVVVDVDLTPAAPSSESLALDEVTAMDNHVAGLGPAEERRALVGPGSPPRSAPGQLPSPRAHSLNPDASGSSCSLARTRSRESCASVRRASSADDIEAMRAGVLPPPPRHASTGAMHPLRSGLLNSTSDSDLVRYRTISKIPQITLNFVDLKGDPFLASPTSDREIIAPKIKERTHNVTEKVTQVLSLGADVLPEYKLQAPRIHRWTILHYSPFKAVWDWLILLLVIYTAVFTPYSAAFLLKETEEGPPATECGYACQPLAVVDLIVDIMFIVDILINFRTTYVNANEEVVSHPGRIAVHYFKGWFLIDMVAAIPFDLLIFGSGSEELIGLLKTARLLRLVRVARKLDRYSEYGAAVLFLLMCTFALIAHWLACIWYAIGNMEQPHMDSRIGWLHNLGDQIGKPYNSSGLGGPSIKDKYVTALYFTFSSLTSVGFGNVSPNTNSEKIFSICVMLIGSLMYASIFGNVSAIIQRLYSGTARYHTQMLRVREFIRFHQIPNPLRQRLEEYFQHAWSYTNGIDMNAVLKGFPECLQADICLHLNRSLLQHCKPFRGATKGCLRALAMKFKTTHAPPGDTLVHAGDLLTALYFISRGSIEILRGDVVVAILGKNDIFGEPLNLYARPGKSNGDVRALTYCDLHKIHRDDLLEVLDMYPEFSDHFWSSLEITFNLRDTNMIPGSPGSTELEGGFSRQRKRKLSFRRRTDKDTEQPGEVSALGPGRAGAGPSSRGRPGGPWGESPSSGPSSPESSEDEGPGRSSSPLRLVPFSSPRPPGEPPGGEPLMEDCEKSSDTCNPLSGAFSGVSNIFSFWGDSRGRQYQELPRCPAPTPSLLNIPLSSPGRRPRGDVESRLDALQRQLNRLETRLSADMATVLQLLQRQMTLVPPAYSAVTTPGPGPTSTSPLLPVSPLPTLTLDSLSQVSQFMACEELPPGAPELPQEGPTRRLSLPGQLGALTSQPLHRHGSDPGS

Row | Structure (SMILES) | hERG current change (%, negative = inhibition) at 10uM [%]
1 | Cc1cc(C)n(CC(O)Cn2c3ccc(Br)cc3c3cc(Br)ccc32)c(=O)n1 (stereo not drawn) | 19.5
2 | CN(C1CCCC1)C1CCN(C(=O)CNC(=O)/C=C/c2ccccc2)CC1 | -53.8
3 | Cc1cc2c(cc1S(=O)(=O)N(C)C1CCCCC1)OCC(=O)N2 | 7.2
4 | O=S(=O)(c1cccc(COc2ccc(Cl)cc2Cl)c1)N1CCOCC1 | 3.46
5 | Cc1ccccc1NC(=S)N/N=C1\CC(C)(C)Oc2ccc(O)cc21 | 42.1
6 | O=C(Cn1[nH]c(=O)c2ccccc2c1=O)Nc1cccc(S(=O)(=O)N2CCCCCC2)c1 | -13.2
7 | CN(C)C1=NC[C@H](Cc2ccccc2)N1CCC1CCCC1 | -43.5
8 | C/C(=C\c1ccccc1)CN1CCC(C(=O)N2CCCCC2)CC1.O=C(O)C(=O)O | -47.5
9 | COc1ccc(CCNC(=O)CSc2nn3c(=O)c(C)nnc3s2)cc1OC | 6.31
10 | O=C1CC(N2CCN(C/C=C/c3ccccc3)CC2)C(=O)N1Cc1cccs1 (stereo not drawn) | -74.8
11 | CCN(CC)S(=O)(=O)c1ccc2nc(CSc3nnnn3-c3ccc(O)cc3)[nH]c2c1 | -53.9
12 | CCOC(=O)C1(Cc2ccccc2C(F)(F)F)CCN(C2CCC2)CC1 | -36.6
13 | COc1cccc(N2CCN(C(=O)c3ccc(-c4ccccc4)cc3)CC2)c1 | -49.5
14 | CCOc1ccccc1C(=O)Nc1cc(Cl)ccc1O | 14.7
15 | Cc1cccc(OCc2n[nH]c(=S)n2Cc2ccccc2)c1 | 11.8
16 | CCOC(=O)c1c(NC(=O)COC(=O)CCOc2ccc(OCC)cc2)sc(C(=O)N(C)C)c1C | -8.87
17 | CCC1(CC)C(=O)C2=C3C1[C@H](C(=O)OC)C=C(C(=O)OC)C[C@H]3[C@H]1C(=O)N(CC(=O)OC)C(=O)[C@H]1[C@H]2C (stereo partly drawn) | 5.84
18 | O=C(NCc1ccccc1)c1ccc(CS(=O)(=O)Cc2ccccc2F)o1 | -5.62
19 | C/C(=N\NC(=O)c1cc(-c2ccc(Br)s2)[nH]n1)c1ccncc1 | 11.1
20 | CCn1ncc(/C=C2/SC(=S)NC2=O)c1C | 23.6
21 | CCOC(=O)C1CCN(Cc2ccc(Cl)c(Cl)c2)CC1 | -5.6
22 | O=C(NCc1ccccc1)c1ccc2c(=O)n(CC3CCCO3)c(=S)[nH]c2c1 (stereo not drawn) | -2.39

Row | Structure (SMILES) | hERG current change (%, negative = inhibition) at 10uM [%]
23 | Cc1ccn2c(=O)nc(SCC(=O)c3ccc(Cl)cc3)nc2c1 | -31.2
24 | O=C(c1ccccc1)c1cccc(NC(=O)C2CC2)c1 | 0.476
25 | CCCCn1c(O)c(C(CC)=NCCCN(C)C)c(=O)[nH]c1=O | -29.2
26 | CC1CCc2ccccc2N1C(=N)N(C)C.Cl (stereo not drawn) | 3.44
27 | Cc1ccnc(NC(=O)c2cccc(S(=O)(=O)N3CCCc4ccccc43)c2)c1 | -1.95
28 | CCc1cc(=O)[nH]c(SCCC(F)=C(F)F)n1 | 27.7
29 | CCOC(=O)c1[nH]ncc1CN1CCCC(C(=O)c2ccc(SC)cc2)C1 (stereo not drawn) | -73
30 | CC(C)(C)NC(=O)c1ccc2c3c(cccc13)CC2 | -51.4
31 | Cc1ccc(NC(=O)c2cc(NC(=O)c3ccco3)ccc2N2CCCCC2)cc1 | 13
32 | COc1ccc(N(C(=O)c2ccco2)S(=O)(=O)c2cc(OC)ccc2OC)cc1 | -19.3
33 | CC(C)Oc1ccc(C(=O)NC2CCCCC2)cc1 | 10.3
34 | CCN(CC)CCOC(c1ccccc1)c1ccc(C)cc1.Cl (stereo not drawn) | -73
35 | S=C(Nc1ccc(Cl)cc1)NC1CC2CCCC(C1)N2C1CC1 (stereo not drawn) | -32.9
36 | Cc1ccc(C(=O)NC(=S)NNC(=O)COc2ccccc2C)cc1 | 15.3
37 | CC(Sc1nnc(CN2CCCC2)n1Cc1ccccc1)C(=O)Nc1ccccc1 (stereo not drawn) | -43.1
38 | Cc1cccn2c(=O)nc(SCC(=O)N3CC(C)OC(C)C3)nc12 (stereo not drawn) | 1.96
39 | O=C(CN(Cc1ccccc1)C(=O)c1csnn1)NCc1ccccc1 | 8.5
40 | CC(C)c1ccc(/C=C(\NC(=O)c2ccccc2)C(=O)NCCCn2ccnc2)cc1 | -78.2
41 | CC(C)c1ccc(NC(=O)CSc2ncccc2C(=O)Oc2cccc([N+](=O)[O-])c2)cc1 | 8.39
42 | COC(=O)C1=C(C)N(Cc2cccnc2)C(=O)C1 | -0.706
43 | Cc1cc(C)cc(OCC(=O)Nc2ccccc2N2CCCCC2)c1 | -0.491
44 | Cc1ccc2oc(=O)n(CC(=O)O)c2c1 | 23.8

Row | Structure (SMILES) | hERG current change (%, negative = inhibition) at 10uM [%]
45 | Cc1c(C(=O)NCC2CCCO2)oc2ccc3c(c12)C(=O)CC(C)(C)O3 (stereo not drawn) | 2.71
46 | COc1cccc2sc(N(CCCN(C)C)C(=O)COc3ccc(Cl)cc3)nc12.Cl | -80.2
47 | Cn1cc(/C=C(\C#N)C(=O)Nc2cccc([N+](=O)[O-])c2)c2ccccc21 | 28.4
48 | COc1ccc2[nH]c(C(=O)Nc3ccc(F)cc3Br)cc2c1 | 11.7
49 | O=C(CSc1nnc2c(Cl)cc(C(F)(F)F)cn12)NCc1ccc(F)cc1 | -4.27
50 | CC(C)c1csc(CN2CCC(CO)(Cc3ccccc3)CC2)n1 | -9.39
51 | O=S(=O)(Nc1ccc2c(c1)OCCO2)c1c(F)cccc1F | 3.4
52 | Cc1cccc(-n2ncc(C#N)c2-n2cccc2)c1 | -5.85
53 | C/C(=N\NC(=O)C1(C)CC1(Br)Br)c1ccc(NC(=O)C2CCC2)cc1 (stereo not drawn) | 7.51
54 | O=C(Nc1cccc(NC(=O)C2CC2)n1)C1CC1 | -6.67
55 | COc1ccc(S(=O)(=O)Nc2cc3c4c(c2)CC(=O)N4CCC3)cc1C | -4.48
56 | Cl.O=C(CN1CCN(c2ccc(F)cc2)CC1)NCc1cccs1 | -15.4
57 | O=S(=O)(c1ccccc1F)N1CCN(c2nc(-c3cccnc3)nc3ccccc23)CC1 | -41.9
58 | COc1ccc(S(=O)(=O)N2CCC(C(=O)N3CCc4ccccc4C3)CC2)cc1C | -19.7
59 | CCOc1ccc(S(=O)(=O)NCCC(=O)N(C)Cc2cccs2)cc1 | -20.9
60 | Cl.c1ccc(CCn2nnnc2CN2CCN(C3CCCC3)CC2)cc1 | -3.4
61 | O=C(CNC(=O)C1COc2ccccc2O1)N/N=C/c1cc(Br)c(O)c(Br)c1 (stereo not drawn) | -7.99
62 | CCN(CC)CCCN(C(=O)c1ccco1)c1nc(-c2ccc(C)cc2)cs1.Cl | -84.1
63 | CCCCOC(=O)NC1(C)CCS(=O)(=O)C1 (stereo not drawn) | 27.1
64 | O=S(=O)(Nc1ccc2c(c1)OCCO2)c1cnc[nH]1 | 7.8
65 | CCCC(=O)Nc1ccccc1N1CCN(C(=O)C(C)C)CC1 | 11.4
66 | COc1ccc(/C(N)=N/OC(=O)CCCc2ccccc2)cc1 | -11.3

Row | Structure (SMILES) | hERG current change (%, negative = inhibition) at 10uM [%]
67 | O=C(CN1CCN(S(=O)(=O)c2ccccc2)CC1)Nc1ccc(Cl)cn1 | -29.5
68 | COc1ccc(CNCC(O)(c2ccc(F)cc2)c2ccc(F)cc2)cc1OC | -62.1
69 | O=C(O)C(=O)O.OCCNCCCOc1ccc(Cl)cc1Br | -54.9
70 | OCCC1CN(Cc2cnc(N3CCCC3)s2)CCN1Cc1ccccc1 (stereo not drawn) | -0.21
71 | CCc1ccc(NC(=S)NC2CC3CCCC(C2)N3Cc2ccccc2)cc1 (stereo not drawn) | -70.9
72 | COc1ccc([C@H]2CC(=O)C=C(c3cccc(C(C)C)c3)C2)cc1 | -2.79
73 | COc1cc2c(cc1OC)CN(C(=O)/C=C/c1ccc([N+](=O)[O-])cc1)CC2 | -55.1
74 | COC(=O)C1=C(C)N(Cc2cccnc2)C(=O)/C1=C\c1cccs1 | -89
75 | CC(C)CC(C(=O)NC(=O)NCc1ccccc1)N1C(=O)c2ccccc2C1=O (stereo not drawn) | 8.22
76 | COc1ccc(C(=O)N2CCN(c3ccccn3)CC2)cc1[N+](=O)[O-] | -14.9
77 | CSCCC(=O)NC1CCCN(CCc2ccccc2)C1 (stereo not drawn) | -38.2
78 | COc1ccc(C2c3[nH]c4ccccc4c3CCN2CCCn2cccn2)c(C)c1C (stereo not drawn) | -9.49
79 | CC(C)(C)N1CC(c2nc3ccccc3n2Cc2ccccc2)CC1=O (stereo not drawn) | -47.2
80 | O=C(NCc1ccccc1F)C1CCCN(S(=O)(=O)c2ccc(-n3cnnn3)cc2)C1 (stereo not drawn) | -1.94
81 | O=C(COC(=O)CCC(=O)c1ccc(F)cc1)Nc1ccc2[nH]c(=O)[nH]c2c1 | -3.65
82 | O=C(CN1CCN(Cc2ccccc2Cl)C1=O)NCc1cccnc1 | -1.97
83 | Cc1ccc(C(=O)N/N=C2\CCSC2)cc1[N+](=O)[O-] | -2.95
84 | C=C1CC[C@@]2(O)[C@H]3Cc4ccc(O)c5c4[C@@]2(CCN3CC2CC2)[C@H]1O5 | -2.73
85 | COc1ccc(-c2csc(NC(=O)C3CCN(C(=O)c4ccc(F)cc4)CC3)n2)cc1OC | -13.8
86 | O=C(OCc1ccccn1)C1CCN(C(=O)c2ccc(Cl)cc2)CC1 | -36
87 | CCOc1ccc(C(C(=O)NC2CCCC2)N(CCCO)C(=O)c2ccc(-c3ccccc3)[nH]2)cc1 (stereo not drawn) | -61.6
